Mcl1-Bid inh = disrupts binding of human Mcl-1 to Bid peptide | TR-FRET Mcl-1/Bid-Dy647 peptide binding, 1536-well | inhibition, % at 21.7 µM | 220,000 compounds, 0.97% hits;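 active = compounds that cut the binding signal by more than half at the single screening dose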;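 also: His-tagged Mcl-1 with europium anti-His antibody binding Bid BH3 peptide; 0% = Mcl-1 plus peptide wells and 100% = peptide-only wells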
Target sequence (Q07820 whole entry, looked up): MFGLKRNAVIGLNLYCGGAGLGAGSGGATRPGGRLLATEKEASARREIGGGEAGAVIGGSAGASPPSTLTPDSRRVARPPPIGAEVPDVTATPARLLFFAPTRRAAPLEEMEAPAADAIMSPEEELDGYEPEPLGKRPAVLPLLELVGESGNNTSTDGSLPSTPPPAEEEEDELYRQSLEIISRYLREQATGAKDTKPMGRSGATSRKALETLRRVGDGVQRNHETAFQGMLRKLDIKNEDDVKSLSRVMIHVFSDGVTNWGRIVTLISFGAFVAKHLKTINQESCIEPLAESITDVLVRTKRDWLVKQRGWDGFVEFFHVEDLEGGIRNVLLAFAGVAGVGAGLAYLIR
Mcl1 Noxa PPI = disrupts binding of human Mcl-1 to Noxa peptide. 220,000 compounds, 1.5% hits. TR-FRET Mcl-1/Noxa peptide binding, 2 h. inhibition, % at 21.7 µM. Q07820;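 active = compounds that cut the protein-peptide binding signal by more than 50% relative to plate controls in a single-dose test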;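 also: His-tagged Mcl-1 with rhodamine Noxa BH3 peptide and terbium anti-His antibody; 0% = Mcl-1 plus Noxa peptide wells and 100% = peptide-only wells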
14-3-3 Bad PPI = disrupts binding of bovine 14-3-3 zeta to phospho-Bad peptide. 220,000 compounds, 0.71% hits. TR-FRET 14-3-3zeta/Dy647-pBad peptide displacement, 1 h. P63103. inhibition, % at 21.7 µM;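 active = inhibition above about 70%, limit read from the data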;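 also: 0% = full 14-3-3 plus peptide FRET controls and 100% = background without 14-3-3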
Target sequence (P63103 whole entry, looked up): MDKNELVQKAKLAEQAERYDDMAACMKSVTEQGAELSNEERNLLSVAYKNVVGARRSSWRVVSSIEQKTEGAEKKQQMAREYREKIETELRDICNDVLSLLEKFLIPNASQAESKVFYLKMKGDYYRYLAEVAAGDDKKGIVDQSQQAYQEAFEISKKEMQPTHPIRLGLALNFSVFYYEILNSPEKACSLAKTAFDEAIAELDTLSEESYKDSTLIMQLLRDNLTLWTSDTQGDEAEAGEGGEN
Arbovirus anti = antivirals against arbovirus infection; inhibition, % at 10 µM; arbovirus infection cell-based antiviral screen; AID 1251; 200,000 compounds, 0.37% hits; in the data active = inhibition above about 30%
Bim-Mcl-1 = disrupts Bim peptide binding to human Mcl-1; 190,000 compounds, 0.1% hits; AID 1009; inhibition, % at 10 µM; Bead-based flow cytometry, Bim peptide-Mcl-1 binding; in the data active = inhibition above about 40%;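 also: 0% = no compound tracer wells and 100% = peptide blocker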
Active calls of the source: *; / = no result given; [ ] = dose if it differs, or a comment. Most compounds without a hit are left out; they make up all but 3% or so of the library.

SMILES	Mcl1-Bid inh	Mcl1 Noxa PPI	14-3-3 Bad PPI	Arbovirus anti	Bim-Mcl-1
OCCN(CCO)Cc1csc2ccccc12	-14.2	10.9	-19.9	6.1	-3.0
C/C(=C\C(=O)c1sccc1Cl)N(C)C	-25.6	0.7	-8.1	1.4	-4.0
O=c1c(Cl)c(N/N=C/c2ccc(Cl)cc2)cnn1-c1ccccc1	18.0	73.7*	46.9	14.4	-1.0
Cc1cccc(N2CCN(C(=O)Cc3ccc(-n4c(=O)[nH]c5ccsc5c4=O)cc3)CC2C)c1 (centres undefined)	93.3*	8.1	-6.2	1.7	-6.0
COc1ccc(CNc2ncnc3c2[nH]c2cc(OC)c(OC)cc23)cc1	-16.9	52.3*	-6.2	/	/
CCOc1ccc(-n2c(=S)sc3c(=O)[nH]c(SCC(=O)C(C)(C)C)nc32)cc1	-12.4	22.3	-4.1	32.9*	0.0
Cc1ccc(NCC(=O)Nc2ccc(Br)cc2)cc1F	-24.6	20.5	0.6	13.3	-5.0
CCOC(=O)c1ccc(Nc2ncnc3ccccc23)cc1	19.6	24.2	1.0	28.6	0.0
Cc1cc(=O)[nH]c2c(N=Nc3ccc(O)cc3)c(N)nn12	-36.7	56.9*	-11.2	-2.0	21.0
CN(C)c1ccc(-c2n[nH]c(=S)n2-c2ccccc2)cc1	-35.7	50.6*	-2.1	-0.7	-3.0
O=c1[nH]c2c(s1)C(c1cccnc1)C1C3CCC(C3)C1S2 (centres undefined)	-46.8	-8.5	1.9	/	/
COc1cc(/C=N/Nc2nnc3c(n2)[nH]c2ccccc23)ccc1O	90.0*	93.9*	83.1*[fluorescence artefact?]	-9.2	0.0
COc1cc(/C=C/C(=O)Nc2nnc(C(C)(C)C)s2)cc(OC)c1OC	-18.9	19.8	9.7	31.3*	0.0
O=C(CSc1ccsc1[N+](=O)[O-])N1CCCCCC1	-18.1	18.7	-15.5	0.0	-2.0
c1ccc2c(c1)ncn2CCCCOc1ccc2c(c1)CCC2	68.6*	39.1	58.6	-32.5	-1.0
NC(=NC(=O)c1ccccc1)N1CCN(C(c2ccccc2)c2ccccc2)CC1	3.6	-14.6	2.3	/	/
CCNC(=O)/C(C#N)=C/c1c(N(Cc2ccccc2)Cc2ccccc2)nc2ccccn2c1=O	11.2	27.8	5.1	-32.2	-4.0
Cc1ccc2nc(-c3ccc(NC(=O)COC(=O)c4ccc([N+](=O)[O-])o4)cc3)sc2c1	61.7*	70.7*	50.2	-24.8	0.0
O=C(Nc1ccc(-c2cn3c(n2)SCC3)cc1)c1ccco1	-9.0	19.2	1.1	/	/
CC1CCN(Cc2c(O)ccc3c(=O)c(-c4nc5ccccc5s4)c(N)oc23)CC1	4.9	52.8*	0.5	0.1	3.0
CCOC(=O)c1ccc2[nH]c3c(c2c1)CN(C)CC3	-13.3	15.0	-1.4	0.6	0.0
Cc1ccc(S(=O)(=O)N2CCC(C(=O)NCCc3ccccn3)CC2)cc1	1.6	-11.1	-6.7	-4.2	0.0
O=C(c1ccccc1)c1nn(-c2ccc(Cl)cc2)c(=O)cc1C(F)(F)F	-19.1	-8.3	1.0	-39.2	-1.0
CCc1nnc(NC(=O)CSc2ccc(-c3ccco3)nn2)s1	-36.2	59.0*	4.6	8.6	-2.0
CCOC(=O)Cc1csc(/N=C/c2c(O)n(-c3ccc(C)c(C)c3)c(=O)c3ccccc23)n1	-19.7	-4.2	5.7	-5.9	0.0
SMILES	Mcl1-Bid inh	Mcl1 Noxa PPI	14-3-3 Bad PPI	Arbovirus anti	Bim-Mcl-1
COc1ccc(-n2c(=S)[nH]c3cc(C(=O)NCc4ccco4)ccc3c2=O)cc1OC	-30.1	23.4	5.7	1.9	0.0
CCOc1ccccc1NC(=O)c1cc(-c2ccncc2)nc2c(Cl)cccc12	50.9*	16.1	72.7*	5.5	5.0
CN(C)CCC1Sc2ccccc2Oc2ccccc21 (centres undefined)	58.0*	25.5	65.6	-5.9	2.0
COC(=O)/C=C1\OC(c2ccccc2)=CC1=O	0.8	66.0*	-5.6	-4.9	-15.0
COc1cccc(CN2C(=O)c3cccc(N)c3C2=O)c1	-5.7	1.7	-14.9	-9.2	-1.0
Cn1c(N)c(C(=O)COC(=O)c2cc(C(F)(F)F)nc3ccccc23)c(=O)n(Cc2ccccc2)c1=O	1.9	10.3	4.1	3.5	-2.0
CCCCCSc1nnc2c(n1)OC(c1cccn1C)N(C(C)=O)c1ccccc1-2 (centres undefined)	97.6*	6.5	-9.7	6.6	0.0
CC1CCCC(NC2CCCCNC2=O)C1 (centres undefined)	83.1*	-10.8	10.6	2.2	2.0
COc1cccc(/C=N/NC(=O)Cn2nc([N+](=O)[O-])cc2C)c1	-0.1	-12.4	7.8	/	/
COc1ccccc1NC(=O)CSCC(N)=O	5.5	-15.2	3.7	5.9	-4.0
OC(CNCC1(N2CCCCC2)CCCCC1)COc1ccc(Cl)cc1Cl (centres undefined)	3.6	14.2	7.8	30.2*	1.0
Oc1c(Cl)cc(Cl)cc1CNn1cnnc1	-44.7	15.0	-2.6	-2.2	-3.0
CN1CCN(Cc2cccc(Oc3ccc(Cl)cc3)c2)CC1	66.6*	27.0	62.4	-16.1	-1.0
COc1cc(CN2CCN(C(=O)CC(C)C)CC2)cc(OC)c1O	50.9*	10.5	38.8	-1.2	-8.0
O=C(N/N=C/c1ccc2c(c1)OCO2)c1sc2cc(Cl)ccc2c1Cl	50.5*	48.6	50.0	-17.9	1.0
Cc1nn(-c2ccc(Cl)c(Cl)c2)c(C)c1C(=O)O	-10.3	-3.2	-4.9	6.1	54.0*
CN(C)c1cccc(C(=O)OC(C(=O)Nc2ccc([N+](=O)[O-])cc2Br)c2ccccc2)c1 (centres undefined)	-15.7	-8.9	-7.1	9.3	-3.0
CCCc1cc(=O)[nH]c(Nc2cc(OC)ccc2OC)n1	6.5	25.6	5.3	-2.2	-2.0
CCOC(=O)N1CCN(C(=O)COc2ccc3c(c2)C(=O)CC2(CCN(C(C)=O)CC2)O3)CC1	-5.1	-14.0	95.4*	5.7	0.0
COc1cccc(C2C=C(c3ccc(Br)s3)Nc3ncnn32)c1OC (centres undefined)	-8.8	-13.2	1.9	1.0	-2.0
COc1ccc(Br)cc1CN(C)CC(=O)Nc1cccc(S(N)(=O)=O)c1	-20.0	8.8	-12.0	-12.0	0.0
Brc1cccc2sc(N3CCN(c4ccccc4)CC3)nc12	-21.4	6.8	87.1*	-3.7	-1.0
COc1ccc(C(C)(C)C)cc1S(=O)(=O)N1CCC(C(N)=O)CC1	-10.8	13.1	-14.2	1.9	-1.0
COc1ccc(-c2cc(-c3ccccc3)c(C#N)c(S(C)=O)n2)cc1 (centres undefined)	3.9	23.0	4.9	-24.8	-4.0
CCCCN(C(=N)N1CCCCC1)c1nc(C)c([N+](=O)[O-])c(=O)[nH]1	-1.2	1.4	-2.9	-0.1	-5.0
O=C(/C=C1\NC2(CCCC2)Cc2ccccc21)C(=O)N/N=C/c1ccc(O)c(O)c1	-58.0	89.4*	5.2	-19.9	0.0
c1ccc2c(N3CCOCC3)nc(-c3ccncc3)nc2c1	12.5	7.5	5.0	5.6	-10.0

Compound activity deposited in PubChem by several laboratories.
